From the supplement of paper PMC6555819

Columns and labels:
Experiment in all cases: PBM binding z-score (relative to random genomic background probes); higher = stronger binding; sequences stand for … in GC…GCGATTGACAGCGTAGAATGAAGG
[1] = test system: PPARg:RXRa DBDmut IVT, anti-RXR (DBD mutation: RXRa K156A/R161A, NR concentration 270 nM, RXRa partner concentration 90 nM)
In short: (§1)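 For binding z-scores, the reference was random background probes on custom Agilent 4×180K protein-binding microarrays. These arrays were incubated 1 h with ligand-free nuclear receptor dimers in PBS pH 7.4, 2% milk, 0.02% Triton X-100, 1 mM DTT, 0.2 mg/mL BSA and 0.4 mg/ml salmon testes DNA. Fluorescence was scanned after antibody detection of each partner (one per run) and regression-normalized.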

[2] = test system: PPARg:RXRa IVT, anti-PPARg (NR concentration 270 nM, RXRa partner concentration 90 nM)
In short: as §1

[3] = test system: PPARg DBDmut:RXRa IVT, anti-PPARg (DBD mutation: PPARg1 K132A/R137A, NR concentration 270 nM, RXRa partner concentration 90 nM)
In short: as §1

[4] = test system: PPARg DBDmut IVT, anti-PPARg (DBD mutation: PPARg1 K132A/R137A, NR concentration 270 nM)
In short: as §1

[5] = test system: PPARg homodimer (NR concentration 180 nM)
In short: as §1

[6] = test system: PXR:RXRa (NR concentration 270 nM, RXRa partner concentration 90 nM)
In short: as §1

[7] = test system: PXR homodimer (NR concentration 270 nM)
In short: as §1

[8] = test system: RARa:RXR (NR concentration 270 nM, RXRa partner concentration 90 nM)
In short: as §1

[9] = test system: RARa homodimer (NR concentration 270 nM)
In short: as §1

[10] = test system: RARb:RXRa (NR concentration 270 nM, RXRa partner concentration 90 nM)
In short: as §1

[11] = test system: RARb homodimer (NR concentration 270 nM)
In short: as §1

[12] = test system: RARg:RXRa (NR concentration 270 nM, RXRa partner concentration 90 nM)
In short: as §1

[13] = test system: RARg homodimer (NR concentration 270 nM)
In short: as §1

[14] = test system: RXRa DBDmut IVT, anti-RXR (DBD mutation: RXRa K156A/R161A, NR concentration 90 nM)
In short: as §1

[15] = test system: RXRa homodimer (NR concentration 180 nM)
In short: as §1

[16] = test system: THRa:RXRa (NR concentration 90 nM, RXRa partner concentration 90 nM)
In short: as §1

[17] = test system: THRa homodimer (NR concentration 90 nM)
In short: as §1

[18] = test system: VDR homodimer (NR concentration 270 nM)
In short: as §1

Row | Sequence | PBM binding z-score [1] | PBM binding z-score [2] | PBM binding z-score [3] | PBM binding z-score [4] | PBM binding z-score [5] | PBM binding z-score [6] | PBM binding z-score [7] | PBM binding z-score [8] | PBM binding z-score [9] | PBM binding z-score [10] | PBM binding z-score [11] | PBM binding z-score [12] | PBM binding z-score [13] | PBM binding z-score [14] | PBM binding z-score [15] | PBM binding z-score [16] | PBM binding z-score [17] | PBM binding z-score [18]
1 | ATCGAAAGGTCGAGGTGAGTATTGAGAAAGGGAA | 0.628 | 2.34 | 0.498 | 0.451 | 1.67 | 2.33 | 0.428 | 3.07 | 0.977 | 4.15 | 3.11 | 4.2 | 3.88 | 0.619 | 4.12 | 2.93 | 0.768 | 0.377
2 | CCGACTGGTGCATAAGGTTACCATAAGCCAGCCC | -0.572 | -0.302 | -0.529 | -1.4 | 0.502 | 0.475 | -0.018 | 1.18 | 0.243 | 0.928 | 1.25 | 0.548 | 0.37 | 0.0565 | 0.963 | 1.99 | 1.58 | 0.347
3 | CCGACTGGGGCGAAGGTTACCATACTCAGTACGA | 1.13 | 2.83 | -0.805 | -0.462 | 0.137 | 0.261 | -0.624 | 0.961 | -0.33 | 0.726 | 0.751 | 0.697 | 0.405 | -0.021 | 1.12 | 0.439 | -0.242 | -0.459
4 | CGAACTAGGTCATTGACAGGACATTGAATAGTAA | 8.1 | 8.23 | 1.94 | 1.62 | 1.29 | 2.35 | 0.404 | 2.06 | 0.367 | 3.52 | 2.8 | 4.62 | 4.56 | 2.52 | 2.75 | 2.9 | 0.971 | 1.62
5 | TAGCCTAGGTCAGATCGGCCCAGTATACGCTATA | 0.85 | 1.85 | -0.244 | -1.36 | -0.0384 | 0.228 | -0.754 | 0.84 | -0.69 | 2.95 | 1.84 | 2.5 | 3.35 | -0.434 | 1.35 | 1.98 | -0.12 | -0.474
6 | ATCTCCAGGTAAGACTCAGTTCAGTGAAGAACGC | 0.285 | 0.513 | 0.311 | 1.43 | 1.51 | 1.38 | 1.36 | 0.454 | 0.892 | 0.446 | 0.752 | 0.584 | 0.474 | 0.412 | 0.366 | 1.1 | 1.32 | 1.27
7 | AGAATGAGGTTACCAAAGATCATGGAAACGCTTG | 3.74 | 3.68 | 0.737 | 0.847 | 0.294 | 1.8 | 0.0925 | 2.58 | 0.108 | 2.11 | 0.797 | 2.26 | 1.87 | 1.21 | 2.81 | 3.03 | 0.729 | 0.455
8 | ATCGAAAGGTCGTAAGGTGAGTATACAGAAAGGC | 0.287 | 2.13 | 1.43 | 1.06 | 2.31 | 2.96 | 0.735 | 4.21 | 0.848 | 3.72 | 3.06 | 4.61 | 3.87 | 1.72 | 5.29 | 3.35 | 1.64 | 1.24
9 | ATCTCTAGGCAAAGATAGTTCAGTGAATGCAAAT | 0.0233 | 0.0871 | 0.389 | 0.566 | -0.0165 | -0.0478 | 0.35 | -0.456 | 0.524 | 0.211 | 0.533 | 0.288 | 0.586 | -0.0612 | -0.0781 | 0.0396 | -0.577 | 0.0259
10 | ACTAGCAGGCCAAGGGTCACTGAAGATTAGTCCG | 1.21 | 4.08 | 0.528 | 0.377 | 5.87 | 3.39 | -0.283 | 4.86 | 0.818 | 3.76 | 3.8 | 4.5 | 3.97 | 0.371 | 4.49 | 2.68 | -0.0402 | 0.94
11 | AATACAGGGTCATCGTAGGCCAGAATACGCACAG | 2.86 | 4.2 | 1.53 | 0.878 | 1.87 | 4.6 | 0.787 | 4.56 | 1.11 | 4.31 | 3.68 | 5.69 | 5.13 | 3.5 | 6.42 | 4.4 | 1.5 | 3.25
12 | GATACAGGGTCAAGGCCAAAGTACGCGTATTGAT | 2.58 | 4.27 | 2.3 | 0.743 | 3.07 | 4.48 | 0.731 | 5.02 | 1.25 | 4.5 | 3.82 | 5.66 | 5.29 | 2.45 | 6.07 | 3.76 | 1.43 | 2.52
13 | GCGACTGGCGCATCAGCAGGTTACCATAACTTAA | -0.575 | -0.748 | -1.28 | -1.31 | -0.552 | -0.518 | -0.619 | -0.34 | -0.992 | -1.03 | -0.252 | -0.477 | -0.547 | -0.402 | -0.293 | -0.328 | -0.551 | -0.6
14 | CGTCCAGGGTCATAGGAGGTCAGTGAAGACAGAT | 1.75 | 3.92 | 0.473 | -0.113 | 4.96 | 6.84 | 2.73 | 6.61 | 2.39 | 4.79 | 4.98 | 6.27 | 6.23 | 3.62 | 6.72 | 5.12 | 2.18 | 4.31
15 | TCTAGTTGGTCTCGGAGGTCACACACGACGGGTA | 1.7 | 2.32 | 1.38 | 1.29 | 2.19 | 4.11 | 0.901 | 4.22 | 0.998 | 3.35 | 4.01 | 3.75 | 3.47 | 1.15 | 4.16 | 3.65 | 2.74 | 2.48
